Source: PubChem (National Center for Advancing Translational Sciences (NCATS))
The list is not random: actives were taken first. Their share in the collection is about 7.4%.
NPC1 promoter act: qHTS Assay for NPC1 Promoter Activators; AID 485313, 2010; Potency, µM (titrated, usually from 9.22 µM), for the others: top-dose activation, hits mostly activators; Huh7 NPC1 promoter luciferase reporter, 24 h; 2.4% of 320,000 active; further: % of control where 0% means no effect; nearly all actives have a fitted effect of over 60% in size
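Stably transfected Huh7 (NPC1 promoter→luciferase), 1500 cells/well in Opti-MEM + 10% FBS, 2 h settle, then compound 24 h at 37 °C. Luminescence after 10 min with Amplite reagent.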
FLuc counter: qHTS profiling assay for firefly luciferase inhibitor/activator using purifed enzyme and Km concentrations of substrates (counterscreen for miR-21 project); Potency, µM (titrated, usually from 57.5 µM), for inactives: at the top dose activity change, negative = inhibition, hits mostly inhibitors; purified FLuc, Km substrates, luminescence inhibition; 6.9% of 360,000 active; AID 588342, 2011; Luciferin 4-monooxygenase (Photinus pyralis), P08659;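 further: plate controls were vehicle for no effect and reference inhibitor for full effect; nearly all actives have a fitted effect of over 55% in size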
Target sequence (P08659 whole entry, looked up): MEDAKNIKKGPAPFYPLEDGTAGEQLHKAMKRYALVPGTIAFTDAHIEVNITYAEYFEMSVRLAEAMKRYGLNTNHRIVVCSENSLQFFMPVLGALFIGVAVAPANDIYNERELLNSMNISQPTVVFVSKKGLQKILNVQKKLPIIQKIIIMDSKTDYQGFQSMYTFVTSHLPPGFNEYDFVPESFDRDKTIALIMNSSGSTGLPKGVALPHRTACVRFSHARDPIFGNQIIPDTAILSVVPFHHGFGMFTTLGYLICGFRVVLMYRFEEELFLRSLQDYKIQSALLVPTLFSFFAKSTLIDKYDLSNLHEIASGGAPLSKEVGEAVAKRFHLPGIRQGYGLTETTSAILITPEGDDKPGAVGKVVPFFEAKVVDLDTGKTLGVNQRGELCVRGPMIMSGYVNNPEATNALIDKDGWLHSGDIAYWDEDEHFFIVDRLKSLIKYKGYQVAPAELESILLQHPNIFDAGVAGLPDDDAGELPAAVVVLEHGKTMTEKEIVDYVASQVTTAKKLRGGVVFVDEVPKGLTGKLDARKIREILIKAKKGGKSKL
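Biochemical qHTS of compounds, final roughly 60 µM downward over six points, against 10 nM purified firefly luciferase using Km concentrations of substrates (10 uM D-luciferin, 10 uM ATP) in Tris acetate pH 7.5 buffer; luminescence output.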
Rab9 promoter act: qHTS Assay for Rab9 Promoter Activators; Huh7 Rab9 promoter-luciferase reporter, luminescence, 24 h; 2.8% of 320,000 active; Potency, µM (highest dose often 9.22 µM), without a hit: at the highest dose activation, negative = inhibition, usual class: activators; further: % of control where 0% means no effect; nearly all actives have a fitted effect of over 60% in size
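Luciferase signal after 10 min detection reagent at ambient indicates Rab9 promoter upregulation; stably transfected Huh7 cells were treated 24 h with compound in DMSO at 37 °C, 5% CO2.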
SMN2 splice enh: qHTS Assay for Enhancers of SMN2 Splice Variant Expression. HEK293 SMN2-luciferase splicing reporter, luminescence, 30-36 h. Potency, µM (doses to about 46.1 µM), for inactives: at the top dose activity change, positive = activation, actives largely listed as activators. 2.8% of 210,000 active. AID 1458, 2008; further: % of control where 0% means no effect; nearly all actives have a fitted effect of over 55% in size
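qHTS luciferase splicing reporter: luminescence rises when SMN2 exon 7 is included in transfected HEK293 cells. Compound exposure lasted 30-36 h at 37C, with 4.5 mM final sodium butyrate as control, followed by a ONE-Glo read.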
ELG1 genotox: qHTS screen for small molecules that induce genotoxicity in human embryonic kidney (HEK293T) cells expressing luciferase-tagged ELG1; 1.3% of 330,000 active; Potency, µM (top dose mostly 46 µM), for inactives: at the highest dose activity change, positive = activation, hits mostly activators; HEK293T ELG1-luciferase reporter, luminescence, 16 h; AID 504466, 2011; further: % of control where 0% means no effect; nearly all actives have a fitted effect of over 60% in size
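ELG1-luciferase HEK293T cells, 2,000/well; compound pinned in; 16 hr, 37 °C, 5% CO2; ONE-Glo, 30 min RT; luminescence on CCD imager.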
An asterisk follows results filed as active; ? = inconclusive; · = not tested or not shown; [ ] = remark or other dose. The call rests on the fitted dose curve; in most records, active means well fitted curve in the direction sought with a large enough effect; inconclusive means small, poorly fitted or top-dose-only effect, or another doubt; inactive means no such curve, though single readings can be large; an effect the other way counts as inactive or inconclusive. Potency means the concentration at half of the fitted maximal effect.

SMILES	NPC1 promoter act	FLuc counter	Rab9 promoter act	SMN2 splice enh	ELG1 genotox
Fc1ccc(-c2cnn3c(-c4cccs4)ccnc23)cc1	4.5µM*	0.76µM*	4µM*	3.2µM*	7%
CCCCc1ccc(NC(=O)CC(C)=O)cc1	-2%	-20%	18%	8%	?
O=C(COc1ccccc1)Nc1ccc2c(c1)nc1n2CCSC1	?	21µM*	4µM*	10%	?
C/C(NC(=O)c1ccccc1F)=C1\C(=O)C[C@@H]2[C@H]1C2(C)C	?	15µM*	?	·	?
Cc1ccc(NCC(=O)c2ccccc2)cc1Cl	-3%	?	-3%	18µM*	16%
CCOC(=O)c1c(C)oc2nc(C)nc(NCCCN3CCN(c4ccccc4OC)CC3)c12	·	-8%	·	·	·
O=C(/C=C/c1ccco1)Nc1ccc(Cl)c(S(=O)(=O)N2CCOCC2)c1	5%	19µM*	-8%	·	-11%
O=C(NCC1(c2ccccc2)CCCC1)C(=O)N1CCOCC1	1%	-6%	-6%	4%	1%
CCOc1ccc2nc(N(Cc3cccnc3)C(=O)c3ccc4c(c3)OCCO4)sc2c1	·	13µM*	·	·	·
Cc1ccc(N/C=C2/Sc3ccccc3NC2=O)cc1	?	1.9µM*	3.2µM*	?	?
COc1ccc(-c2cc(C(=O)N3CCCc4ccccc43)no2)cc1	?	6µM*	?	-3%	0%
O=C(O)CCCNc1c(C(=O)Nc2ccc(Cl)cc2)cc([N+](=O)[O-])cc1[N+](=O)[O-]	0%	?	8%	4%	-1%
COc1ccccc1N(C)S(=O)(=O)c1ccc(C)c(C(=O)NC(C)c2ccccn2)c1 (centres undefined)	-1%	3%	-3%	·	-2%
Cc1cccc(NC(=S)NC(=O)c2ccc(-c3ccccc3)cc2)n1	2.8µM*	11µM*	2.2µM*	·	?
CCOc1cc(-c2ccccc2)nc(N)n1	?	?	?	0%	22%
Nc1nc2ccc(-c3nc4ccccc4o3)cc2s1	1.1µM*	1.3µM*	0.63µM*	7.9µM*	?
Cc1[nH]n(-c2ccccc2)c(=O)c1N=Nc1c(Cl)cccc1Cl	15%	-15%	10%	·	7%
NC(=O)c1ccsc1NC(=O)COC(=O)c1ccccc1F	1%	11µM*	0%	·	5%
COc1ccc(-n2nc3cc(C)c(NC(=O)c4ccc(C)cc4C)cc3n2)cc1Cl	·	-2%	·	4%	·
Cc1ccc(NC(=O)CSc2nnc(NC(=O)c3ccco3)s2)cc1	9%	21µM*	14%	14%	15%
COc1ccc(-c2nc(CC(=O)O)cs2)cc1	3%	-7%	0%	-5%	3%
c1ccc(SCc2cc(-c3ccccc3)no2)cc1	3.5µM*	8.5µM*	2.5µM*	247%	?
O=c1[nH]c2ccc(Cl)cc2c(O)c1Cc1ccccc1	-1%	?	5%	·	-2%
O=C(Nc1cnn(Cc2ccc(F)cc2)c1)c1noc2c1CCCC2	?	15µM*	4µM*	-10%	?
O=C(NCCN1CCOCC1)/C(=C/c1ccco1)NC(=O)c1ccccc1	1%	2%	3%	·	5%
SMILES	NPC1 promoter act	FLuc counter	Rab9 promoter act	SMN2 splice enh	ELG1 genotox
O=[N+]([O-])c1cc(C2Nc3cccc4cccc(c34)N2)ccc1Cl	?	2%	28%	-1%	3%
COc1ccc(C)cc1NC(=O)c1nn(-c2ccccc2)cc1OC	-13%	?	-5%	·	-17%
Cc1ccc(-n2ncc3ccccc3c2=O)cc1Cl	2.5µM*	5.4µM*	2.8µM*	14µM*	?
CCc1nnc(NC(=O)c2ccc(Br)o2)s1	18%	?	?	·	13%
c1cnc2c(OCc3nc4ccccc4[nH]3)cccc2c1	4µM*	9.5µM*	2.2µM*	11µM*	?
Cc1ccccc1Nc1cc(C(=O)NCc2ccco2)c2ccccc2n1	-6%	15µM*	-4%	-9%	-7%
Cc1ccc(C(=O)Nc2cccc(N(C)S(C)(=O)=O)c2)cc1S(=O)(=O)Nc1ccccc1	3%	-3%	-3%	-3%	-9%
COCCNC(=O)c1ccccc1-c1nc(-c2ccccc2OC)no1	?	?	0%	-28%	2%
CC1CCc2nc(NC(=O)Cc3cccs3)sc2C1 (centres undefined)	3.2µM*	9.5µM*	2.2µM*	14µM*	9.2µM*
O=C1NC(=O)/C(=C\c2ccc(Cl)nc2)S1	?	15µM*	?	·	?
CC1CCc2c(sc3ncnc(NS(=O)(=O)c4cccs4)c23)C1 (centres undefined)	-3%	15µM*	2%	5%	0%
Cc1ccc2nc(-c3ccc(NC(=O)CCN4C(=O)c5ccccc5C4=O)cc3)sc2c1	0.4µM*	1.5µM*	0.25µM*	0.32µM*	1µM*
O[C@@H]1[C@@H]2c3cc4c(cc3CN3CCC(=C[C@@H]1O)[C@H]23)OCO4	·	·	·	-94%[20.6 µM]	·
COc1ccc(-n2c(C)cc(C(=O)CSc3ccc(NC(C)=O)cc3)c2C)cc1	28%	?	19%	-33%	4%
O=C(Nc1cccc(NC(=O)c2ccccc2)n1)c1ccccc1	-1%	9.5µM*	0%	·	0%
CCC(=O)Nc1ccc2c(c1)C(=O)c1ccccc1C2=O	1.6µM*	3.8µM*	1.3µM*	11µM*	?
CCOC(=O)c1nn(-c2sc(C(=O)OC)c(C)c2C(=O)OC)cc1O	0%	-2%	-2%	?	5%
COc1ccc(C2CC(=O)N(C)c3ccccc3S2)cc1OC (centres undefined)	25%	?	4µM*	21%	18µM*
CCOC(=O)c1c(NC(=O)c2cc3ccccc3c(=O)o2)sc2c1CCC(C(C)(C)C)C2 (centres undefined)	·	17µM*	·	-4%	·
O=C(Nc1ccccc1)Nc1cccc(-c2nnco2)c1	3%	15µM*	17%	·	-3%
CN(C)c1ccc(/C=N/N2CCN(c3ccccn3)CC2)cc1	?	4.8µM*	?	·	?
O=C1/C(=C/c2cccnc2)CC/C1=C\c1cccnc1	-2%	?	-9%	-21%	-22%
COc1ccc(/C(N)=N/OC(=O)C2CCCCC2)cc1OC	?	?	?	·	-1%
O=C(/C=C/c1cccc(O)c1)c1ccc(N2CCOCC2)cc1	?	1.2µM*	?	·	12%
Cc1cc(C(=O)CSc2nnc(-c3ccc(OC(F)F)cc3)o2)c(C)n1Cc1cccs1	-4%	0%	-3%	12%	0%
COc1ccc(C(=O)OCC#CCSc2nnc(-c3cccc4ccccc34)o2)cc1	16%	8%	0%	·	0%
CC1CC1C(=O)OCC(=O)N(C)CC(=O)Nc1ccc(F)cc1 (centres undefined)	·	·	·	·	1%
COc1ccc(S(=O)(=O)N2CCN(CC(=O)NCCc3cccs3)CC2)cc1	0%	-1%	2%	·	1%
O=C(N/N=C(\c1ccccc1)c1cccnc1)c1cccc(F)c1	-13%	-5%	-37%	·	16µM*
